Screens: PubChem BioAssay, National Center for Advancing Translational Sciences (NCATS)
Rows were chosen to be rich in hits. Some 7.7% of all compounds tested hit in one or more screens of this group.
Giardia FBPA inh: blocks Giardia fructose-bisphosphate aldolase activity; A8B2U2; purified Giardia FBPA; Potency, µM (series often up to 59.6 µM), actives largely listed as inhibitors; actives 0.71% (n = 290,000); note: nearly all actives have a fitted effect of over 55% in size
Target sequence (A8B2U2 whole entry, looked up): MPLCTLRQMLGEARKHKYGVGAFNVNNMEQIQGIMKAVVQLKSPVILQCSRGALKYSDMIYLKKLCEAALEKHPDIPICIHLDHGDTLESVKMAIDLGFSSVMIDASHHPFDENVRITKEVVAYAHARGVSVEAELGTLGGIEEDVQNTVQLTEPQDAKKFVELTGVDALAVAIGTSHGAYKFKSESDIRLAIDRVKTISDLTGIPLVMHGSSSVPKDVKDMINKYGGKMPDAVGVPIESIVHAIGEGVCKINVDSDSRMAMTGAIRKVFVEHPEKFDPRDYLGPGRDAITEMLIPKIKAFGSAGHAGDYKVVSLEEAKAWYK
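40 nM FBPA preincubated 10 min at RT with compound (up to 57.5 uM final), then substrate plus GAPDH/TPI/NAD/arsenate coupling and diaphorase/resazurin added. Fluorescence read after 20 min at RT, 525/598 nm.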
HCMV antiviral: inhibitors of human cytomegalovirus. actives 4.5% (n = 410,000). activity change, negative = inhibition, % at 57.5 µM. HFF cells, HCMV-luciferase reporter, 72 h; stronger effect = lower value; in the data active = activity change below about -60%; inconclusive = no clear call, values can overlap the other calls; inactive = above about -39%
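Two compound doses tested in HFFs infected with HCMV-luciferase, MOI 1 PFU/cell, 72 h at 37C. Lysate luminescence read with OneGlo; data normalized against buffer-only and 10uM Salinomycin inhibitor controls.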
FMDV inh: blocks foot and mouth disease virus; FMDV antiviral cell-based qHTS; Potency, µM (titrated, usually from 57.9 µM), hits mostly inhibitors; actives 1.2% (n = 410,000); calls by dose curve; tested in HEK293T cells; note: read-out not given here; nearly all actives have a fitted effect of over 45% in size
Sm TGR inh: blocks Schistosoma mansoni thioredoxin glutathione reductase. Q962Y6. purified TGR, DTNB reduction, TNB absorbance 405 nm. Potency, µM (doses to about 114 µM), actives largely listed as inhibitors. actives 3% (n = 360,000). AID 485364; note: nearly all actives have a fitted effect of over 60% in size
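Kinetic colorimetric format: TGR-catalysed, NADPH-driven DTNB reduction monitored via TNB absorbance. Enzyme dispensed at 20 nM; compound exposure 15 min at room temperature before reaction start.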
RE007 growth inh: less growth of the S. pombe RE007 Vpr strain; AID 651644; Potency, µM (doses to about 92.2 µM), hits mostly inhibitors; actives 0.21% (n = 360,000); S. pombe RE007 Vpr strain, BacTiter-Glo ATP luminescence, 24 h; active = well fitted falling curve with a large enough effect; inconclusive = small, poorly fitted or top-dose-only effect; inactive = no such curve, though single readings can be large or run the other way; note: nearly all actives have a fitted effect of over 50% in size
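Fission yeast strain RE007, carrying one chromosomally integrated HIV-1 vpr copy, was seeded at OD 0.01 in PMG+AL medium with 23 nL pinned compound. After 24 h at 30 °C and 99% humidity, viability was read by BacTiter-Glo luminescence.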
TbPYK inhibitor: inhibitors of Trypanosoma brucei pyruvate kinase; Q57TT1; TbPYK enzyme, Kinase-Glo Plus ATP luminescence, 45 min; Potency, µM (series often up to 76.8 µM), hits mostly inhibitors; actives 0.12% (n = 410,000); AID 624173; note: nearly all actives have a fitted effect of over 50% in size
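Readout: single end-point luminescence (Kinase-Glo Plus, 10 min). Reaction conditions were TbPYK/substrate plus 130 uM ADP, 45 min at RT, pH 7.2 TEA buffer. No-enzyme wells served as controls, and data were normalized before concentration-response fitting.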
Hits are given with their value; - = inactive; ? = inconclusive; . = no result shown; [ ] = dose if it differs, or a comment. Unless noted, calls come from the whole dose curve; as a rule, active = well fitted curve in the direction sought with a large enough effect; inconclusive = small, poorly fitted or top-dose-only effect, or another doubt; inactive = no such curve, though single readings can be large; an effect the other way counts as inactive or inconclusive.

SMILES	Giardia FBPA inh	HCMV antiviral	FMDV inh	Sm TGR inh	RE007 growth inh	TbPYK inhibitor
O=C1CCN(CCc2ccccc2)CCN1C(CSc1ccc(Br)cc1)c1ccccc1 (stereo not given)	-	.	.	.	.	.
CC1(C)CC(=O)C(C=NCCN2CCN(C3CC(=O)N(c4ccc(Cl)c(Cl)c4)C3=O)CC2)=C(O)C1 (stereo not given)	-	-	?	25.1µM	10µM	-
Cn1c(=O)c2sccc2n2c(CCCC(=O)Nc3ccc(Oc4ccc(Cl)cc4)cc3)nnc12	.	-76	?	-	.	-
COc1ccccc1-c1cc(C(F)(F)F)nc(S(=O)(=O)CCCC(=O)Nc2ccccc2F)n1	.	-103	?	-	.	-
O=C(Nc1ccccc1)Nc1cc(OCC(F)(F)F)cc(OCC(F)(F)F)c1	-	-100	-	-	-	-
CCSc1ncc(Cl)c(C(=O)N(Cc2ccccc2)c2ccc(OC)cc2)n1	.	-75	?	-	.	-
COc1ccc(N2CCN(CC(O)COc3ccc(C(C)C)c(C)c3)CC2)cc1 (stereo not given)	.	-	?	-	.	-
COCCn1c(C)cc(C(=O)CSc2nc3ccccc3o2)c1C	-	-	-	-	-	-
COCCn1c(C)cc(C(=O)COC(=O)c2ccc[nH]c2=O)c1C	-	-65	?	-	-	-
CC(=O)OC[C@@H]1O[C@H](CCO/N=C(\C)CCN2CCCCc3nc(C)c(C)cc32)C=C[C@@H]1OC(C)=O	-[12.9 µM]	.	.	.	.	.
COc1ccc(NS(=O)(=O)c2cc(N)ccc2N2CCCCC2)cc1	.	-	-	-	-	-
CCOP(=O)(OCC)c1cccc(P(=O)(c2ccccc2)c2ccccc2)c1O	-	-	-	-	-	-
Cc1cc(O)c(C=O)c(O)c1C(=O)O	-	.	-	.	.	.
CCn1c(CSCc2ccc(C)cc2)nnc1SCC(=O)N1CCN(c2ccccc2)CC1	-	-	22µM	-	-	-
CC(C)=CCc1c(O)cc2oc3c(CC=C(C)C)c(O)c(O)c(CC=C(C)C)c3c(=O)c2c1O	?	-101	22µM	-	-	-
O=C(O)c1ccc(Cn2cc(/C=C\[N+](=O)[O-])c3ccccc32)o1	-	-	-	3.2µM	-	-
COc1ccc(C(C)(C)C)cc1S(=O)(=O)n1ccnc1C	-	-69.7	-	-	-	-
O=C(NCCc1c[nH]c2ccccc12)c1cccc(S(=O)(=O)Nc2ccccc2Cl)c1	-	-100	-	-	-	-
CCC(C)n1c(NC(=O)c2ccccc2)c(C#N)c2nc3ccccc3nc21 (stereo not given)	?	-	11.2µM	-	-	-
CC1=CC(C)(C)N=C(Nc2nc(C)c3cc(C)cc(C)c3n2)N1	-	-96.6	?	-	-	-
CN1CCN(C(=O)C2=C[C@@H](c3ccc(C(F)(F)F)cc3)C[C@@H](OCc3ccc(CO)cc3)O2)CC1	-	-	-	?	-	-
CC(C)c1ccc(NC(=O)CN2CCN(c3ccccn3)CC2)cc1	-	-	-	-	-	-
Cn1c2c(c(=O)[nH]c1=O)C(c1cccc(O)c1)C1=C(N2)c2ccccc2C1=O (stereo not given)	-	-99.7	?	-	-	-
CC1CN=C(c2ccc(Cl)cc2)c2c3ccccc3nn21 (stereo not given)	.	-	.	.	.	.
CCCCS(=O)(=O)N[C@@H](Cc1ccc(OCCCCC2CCNCC2)cc1)C(=O)O	.	.	.	.	.	-
SMILES	Giardia FBPA inh	HCMV antiviral	FMDV inh	Sm TGR inh	RE007 growth inh	TbPYK inhibitor
COc1ccc(CN2CCOc3ccc(C(O)c4cccnc4)cc3C2)c(OC)c1OC (stereo not given)	.	.	-	.	.	.
Cc1cccc(C)c1-n1nnnc1C(c1cccs1)N1CCC(n2c(=O)[nH]c3ccccc32)CC1 (stereo not given)	.	-76.8	?	.	-	-
O=C1CC(N2CCSCC2)C(=O)N1c1ccc(F)cc1 (stereo not given)	-	-	-	?	25µM	-
CCOC(=O)[C@]12Cc3cc(N(C)C)ccc3[C@H]1N(Cc1ccccc1)C(=O)c1ccccc12	.	-	-	.	-	-
CC(C)(C)C(=O)OCC(=O)C1CCC2C3CCC4=CC(=O)CCC4(C)C3CCC12C (stereo not given)	-	.	.	.	.	-
COc1ccc(C2NC(=S)N(Cc3ccc(Cl)cc3)C(C)=C2C(C)=O)cc1 (stereo not given)	.	-	.	.	.	.
C/C(=N\NC(=O)c1ccccc1F)c1ccc2c(c1)Nc1ccccc1S2	-	-69	?	-	-	-
COc1cccc(/C=N/Nc2cc(-n3nc(C)cc3-c3ccccc3)ncn2)c1O	-	-96	?	-	-	-
CCOc1ccc(C(=O)OCc2cc(=O)n3nc(C4CCCCC4)sc3n2)cc1	.	-	?	-	.	-
CCN(CC(=O)NCc1ccc(Cl)cc1)C(=O)c1cnc(Cl)c(Cl)c1	-	-63	-	-	-	-
Cn1cc(-c2nc3cnc(OCc4ccccc4)nc3n(CCC#N)c2=O)c2ccccc21	-	.	-	.	.	.
O=c1c2ccccc2sn1-c1ccc(F)cc1	.	?	-	-	5.6µM	8.9µM
O=C1CC(c2ccccc2)Cc2[nH]c(=O)c(C(=O)Nc3cccc(F)c3)cc21 (stereo not given)	.	-	-	-	.	-
COc1ccc(CNc2cc(C)ccc2C)c(OC)c1OC	-	-	-	-	-	-
COc1nc(NCCc2ccc(OC)c(OC)c2)nc(OC)n1	-	-98.9	-	-	-	-
O=C(O)c1nc(=O)[nH]c(=O)[nH]1	.	.	.	.	.	-
CCN(CC)CCCNC(=O)c1ccc2c(c1)N(Cc1c(F)cccc1Cl)C(=O)c1ccccc1S2	.	-98	-	-	.	-
CC(C)(C)c1ccc(C(=O)O/N=C(\N)c2ccccn2)cc1	-	-99.1	0.1µM	-	-	-
CC(C)c1ccc(NC(=O)CSC2=Nc3ccccc3C3=NC(CCC(=O)NCc4cccs4)C(=O)N23)cc1 (stereo not given)	.	-	-	-	.	-
O=C(CCCN1C(=O)C(c2ccccc2)Oc2cccnc21)Nc1ccc(Br)cc1F (stereo not given)	.	-105	-	-	.	-
O=C1C2C3C=CC(CC3)C2C(=O)N1c1ccccc1 (stereo not given)	-	-	-	?	-	-
CCOC(=O)c1c(NC(C)=O)c2c3c(sc2n1Cc1nc(-c2cccc(C)c2)oc1C)CCCC3	.	-	-	-	.	-
COCCCn1c(-c2ccco2)nc2ccccc2c1=O	-	-	-	-	-	-
Cc1ccc2c(=O)cc(C(=O)Nc3c(C(=O)Nc4cccc(Cl)c4)oc4ccccc34)oc2c1	.	-	-	-	.	-
Cc1nn(C)c(C)c1/C=C/C(=O)c1ccc(Cl)cc1Cl	-	-81	?	-	-	-
CCN(c1cccc(C)c1)C1C(=O)c2ccccc2N1C(C)=O (stereo not given)	?	-	-	22µM	-	-
Nc1ccc(N2CCCC2)c(S(=O)(=O)Nc2cccc(C(F)(F)F)c2)c1	.	-68.8	-	.	-	?
COc1ccc(C(=O)NCC2Cc3cc(F)cc(-c4cncnc4)c3O2)cc1 (stereo not given)	.	.	-	.	.	.
COc1ccc(NC(=O)N(C)[C@H]2C[C@H]3c4[nH]c5ccc(-c6ccc(OC)cc6)cc5c4CCN3C(=O)[C@H]2[C@H](C)O)cc1	.	-68.4	-	.	-	-
CON(C)C(=O)CCN(C(=O)OC(C)(C)C)c1ccccc1	.	-	-	.	-	-
